# Only some compounds are listed: those with a hit (about 1.8% of all), similar ones and a draw of the others.
# GLP1R cytotox = cytotoxicity counter-screen for GLP-1 receptor inverse agonists; HEK293 cAMP-luciferase reporter cells, luminescence, 24 h; Potency, µM (titrated, usually from 38.3 µM), for the others: at the top dose activity change, negative = inhibition, hits mostly inhibitors; 410,000 tested, 0.13% active;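 note: loss of luciferase light is scored as toxicity; % is set by controls: 0 for no effect and ±100 for the full control effect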
#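 Step one: seed cells (200 cells/uL, DMEM with 10% Nu serum, 1% pen-strep). Step two: 12-hour incubation at 37 deg C. Step three: pin 23 nL compound, incubate 24 hr. Step four: add luciferase reagent, read luminescence 12 min later.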
# GLP-1R agonist = agonists of human GLP-1 receptor | P43220 | HEK293 GLP-1R CRE-luciferase, luminescence, 4-6 h; cells express a hypersensitive GLP-1R form | Potency, µM (top dose mostly 45.6 µM), inactives show at the top dose activation, usual class: activators | 380,000 tested, 0.007% active | AID 624172; note: % of control where 0% means no effect
# Target sequence (P43220 whole entry, looked up): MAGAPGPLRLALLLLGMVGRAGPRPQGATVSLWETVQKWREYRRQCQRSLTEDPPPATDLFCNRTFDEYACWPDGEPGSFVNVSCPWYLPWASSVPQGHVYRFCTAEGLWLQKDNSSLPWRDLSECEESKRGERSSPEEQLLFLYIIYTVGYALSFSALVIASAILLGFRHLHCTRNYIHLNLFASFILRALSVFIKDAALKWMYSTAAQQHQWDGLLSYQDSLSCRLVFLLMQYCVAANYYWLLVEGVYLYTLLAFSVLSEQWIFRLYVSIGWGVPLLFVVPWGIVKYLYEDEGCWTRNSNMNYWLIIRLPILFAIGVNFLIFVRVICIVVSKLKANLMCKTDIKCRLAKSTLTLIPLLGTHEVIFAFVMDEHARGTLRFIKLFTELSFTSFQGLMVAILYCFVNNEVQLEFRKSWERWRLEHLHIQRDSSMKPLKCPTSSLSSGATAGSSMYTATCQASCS
# Tb PFK block = inhibitors of T. brucei phosphofructokinase | O15648 | T. brucei PFK, ADP-Glo luminescence | Potency, µM (series often up to 57.5 µM), inactives show at the highest dose activity, negative = inhibition, most hits filed as inhibitors | 330,000 tested, 0.17% active | AID 485367;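 note: 0% = uninhibited 1x PFK enzyme wells and -100% = no-enzyme wells; nearly all actives have a fitted effect of over 60% in size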
#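 1.25 nM PFK with 0.5 mM F6P and 0.1 mM ATP in 0.1 M TEA pH 8.0, 5 mM MgCl2, incubated 45 min at room temperature; ADP measured by ADP-Glo luminescence; compounds titrated up to 57 uM.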
# Pin1 inhibitor = human Pin1 inhibition | AID 504891 | Q13526 | Potency, µM (doses to about 115 µM), for inactives: top-dose activity, negative = inhibition, actives largely listed as inhibitors | 390,000 tested, 0.009% active | Pin1 FP peptide displacement, HiFluor488, 10 min; active = well fitted inhibition curve with a large enough effect in the polarisation, with a control signal flat, not every such curve was filed as active; inconclusive = small, poorly fitted or top-dose-only effect, or effect the other way, or a change in a side signal; inactive = no such curve, though single readings can be large or run the other way; the % refers to the polarisation; note: % is set by controls: 0 for no effect and ±100 for the full control effect
# Target sequence (Q13526 whole entry, looked up): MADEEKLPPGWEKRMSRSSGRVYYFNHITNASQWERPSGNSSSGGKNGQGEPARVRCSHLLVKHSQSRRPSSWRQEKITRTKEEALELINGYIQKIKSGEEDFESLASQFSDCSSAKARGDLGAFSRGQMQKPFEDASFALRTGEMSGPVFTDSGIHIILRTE
# PGK inhibitor = T. brucei PGK inhibition; P07378; PGK/GAPDH coupled, Kinase-Glo luminescence, 60 min; Potency, µM (series often up to 57.5 µM), inactives show at the highest dose activity change, negative = inhibition, hits mostly inhibitors; 380,000 tested, 0.043% active; AID 602233; note: % is set by controls: 0 for no effect and ±100 for the full control effect; nearly all actives have a fitted effect of over 60% in size
#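 Luminescent ATP detection (Kinase-Glo Plus) follows a 60-minute room-temperature incubation, with wells lacking PGK as controls. Buffer: 100 mM TEA (pH 7.6), 5 mM MgCl2, 0.01% Tween-20. Coupling enzyme GAPDH (100 nM final) supplies unstable 1,3-BPG in-well.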
# GLP-1R inv ag = inverse agonists of human GLP-1 receptor. 410,000 tested, 1.6% active. AID 624417. Potency, µM (series often up to 38.3 µM), for inactives: top-dose activity change, negative = inhibition, usual class: inhibitors. P43220. HEK293 GLP-1R CRE-luciferase, luminescence, 24 h; GLP-1R form is constitutively active; note: % is set by controls: 0 for no effect and ±100 for the full control effect; nearly all actives have a fitted effect of over 55% in size
#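 Luminescence readout: a drop in cAMP-driven luciferase signal flags inverse agonism at a constitutively active GLP-1R stably expressed in HEK293. Compound exposure lasted 24 hr at 37 deg C, 5% CO2.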
# * = called active by the depositor; i = inactive; u = inconclusive; x = not tested or not shown; [ ] = dose if it differs, or a comment. Unless noted, calls come from the whole dose curve; as a rule, active = well fitted curve in the direction sought with a large enough effect; inconclusive = small, poorly fitted or top-dose-only effect, or another doubt; inactive = no such curve, though single readings can be large; an effect the other way counts as inactive or inconclusive. Potency is the fitted concentration of half-maximal effect.
SMILES,GLP1R cytotox,GLP-1R agonist,Tb PFK block,Pin1 inhibitor,PGK inhibitor,GLP-1R inv ag
Cc1cccc(C)c1OCCNC(=O)OCc1ccccc1,-8%,9%,-1%,3%,6%,11µM*
CO[C@@]1(NC(=O)CSC[C@@H](N)C(=O)O)C(=O)N2C(C(=O)O)=C(CSc3nnnn3C)CS[C@@H]21,x,-2%,x,x,x,x
COc1ccc(NC(=O)c2c(NC(=O)C(F)(F)F)sc3c2CCCCC3)cc1,-4%,x,x,u,-1%,u
O=C(CCn1cnc2onc(-c3ccc(F)cc3)c2c1=O)Nc1cccc(C(F)(F)F)c1,-18%,x,x,6%,-5%,u
Cc1sc2nc(C3CC3)nc(N3CCN(C(=O)c4ccc(F)cc4)CC3)c2c1C,1%,15%,3%,10%,i,10µM*
Nc1nc(-c2ccc(Cl)cc2)c(S(=O)(=O)c2ccccc2)s1,6%,6%,-2%,3%,-2%,8.9µM*
O=C(/C=C/c1cccc([N+](=O)[O-])c1)NCCSCc1ccc(Cl)cc1,-20%,12%,-20%,-1%,i,10µM*
CCOc1ccc(OCc2ccc(C(=O)NN=Cc3ccc[nH]3)cc2)cc1,2.2µM*,-17%,0%,9%,-3%,u
Cc1ccc(SCC(=O)N2c3ccccc3Sc3ccccc32)cc1,22%,2%,-1%,-3%,-11%,7.9µM*
Cc1ccc2c(c1)C(c1ccc(F)cc1)N(C(=O)COc1ccc(Cl)cc1Cl)CC(=O)N2 (stereo not given),-13%,x,x,35%,-3%,u
COc1cccc(C2c3c(ncn(-c4cccnc4)c3=N)Oc3ccc4ccccc4c32)c1 (stereo not given),x,x,x,4%,x,x
COc1ccc(-c2cc(C)no2)cc1S(=O)(=O)N1CCN(c2cccc(C)c2)C(C)C1 (stereo not given),4%,-4%,-7%,15%,-2%,u
CC1CCc2nc(N)c(C#N)c(-c3ccncc3)c2C1 (stereo not given),5%,12%,24%,4%,-2%,19%
Cc1ccccc1-c1ccc2c(c1)O[C@@H](CN(C)C(=O)Nc1ccc(C(F)(F)F)cc1)[C@H](C)CN([C@@H](C)CO)S2(=O)=O,-9%,6%,x,x,i,6.3µM*
COc1ccc(S(=O)(=O)Nc2ccc(Cc3ccncc3)cc2)cc1OC,-8%,9%,-2%,-4%,2%,19%
Cn1nnnc1Sc1ncnc2scc(-c3cccc(N)c3)c12,x,x,x,-2%,x,x
COCCNC(=S)N/N=C(\C)c1cccc([N+](=O)[O-])c1,u,13%,2%,1%,i,u
COc1ccc(C(=O)/C=C/c2ccc(N(C)C)cc2)c(OC)c1,i,u,0%,u,-3%,u
NC(=O)CSc1nnc(-c2ccccn2)n1Cc1ccco1,5%,0%,-2%,-1%,9%,2%
Cc1cccc(C(=O)O/N=C(\N)c2ccccn2)c1,u,-3%,-21%,-3%,u,2µM*
CN1CCC(N(C)S(=O)(=O)c2ccc(NC(=O)COc3ccc(F)cc3Cl)cc2)CC1,2%,3%,-1%,1%,-6%,10µM*
Cc1ccc(C(C)NC(=S)NCc2ccc(F)cc2)cc1C (stereo not given),-1%,5%,-1%,-2%,-8%,8.9µM*
O=C(NCc1ccccc1)Nc1ncnc2c1C(c1ccccc1)c1c(ccc3ccccc13)O2 (stereo not given),x,x,x,22%,x,x
CC(C)CNC(=O)c1oc2ccccc2c1COc1ccccc1,-9%,19%,0%,12%,i,5µM*
CC(C)CNC(=O)c1ccccc1NC(=O)c1ccc(CSc2ccccc2)cc1,0%,6%,2%,u,2%,u
SMILES,GLP1R cytotox,GLP-1R agonist,Tb PFK block,Pin1 inhibitor,PGK inhibitor,GLP-1R inv ag
Cc1cc(C)cc(Nc2nnc(-n3nc(C)cc3C)c3ccccc23)c1,-11%,x,x,u,0%,u
Cc1ccc(NC(=O)C2(c3ccccc3)CCCC2)nc1,-8%,0%,x,-1%,-3%,3.5µM*
O=[S+]([O-])(NC[C@H]1CCC[C@H](CN[S+](=O)([O-])c2c(F)cccc2F)C1)c1ccc2c(c1)OCCO2,x,x,x,0%,x,x
Cc1ccc2c(c1)[C@H]1[C@H](CO2)[C@H](c2ccccc2)[C@]2(C)C(=O)Nc3ccc(Cl)cc3C(=O)N12,1%,-2%,4%,32%,-9%,6.3µM*
Oc1ccc(Cl)cc1CNc1cnc2ccccc2c1,-6%,2%,-8%,-6%,i,10µM*
COc1ccc(NC(=O)c2ccc(CN3CCc4ccccc4C3)cc2)c(OC)c1,-3%,-6%,-2%,-5%,i,u
CC(C)OC(=O)/C(=C\c1ccccc1)NC(=O)c1ccccc1,-2%,20%,0%,-2%,0%,-21%
Cc1cccc(NC(=O)CSc2nc3ccc(NC(=O)CSc4nnnn4-c4ccccc4)cc3s2)c1C,x,x,3%,x,x,x
O=C(NNC1=C(C(=O)C(F)(F)F)CCC1)c1cccc(O)c1,1%,1%,-3%,-3%,6%,u
CCN(CC)CCCn1c2c(c(SCC(=O)Nc3ccc(OC(F)(F)F)cc3)nc1=O)CCC2,-12%,1%,1%,3%,-12%,3.5µM*
COc1ccc(OC)c(-c2nnc3n2N=C(c2ccc(OC)c(OC)c2)CS3)c1,x,2.2µM*,-1%,-3%,-8%,x
O=C(CCl)N=c1sccn1Cc1ccc(Cl)cc1Cl,u,6%,1%,2%,-1%,10µM*
O=C(NCCSCc1ccccc1Cl)C1CCN(S(=O)(=O)Cc2ccccc2)CC1,-1%,x,x,13%,4%,-12%
Cc1ccc(NC(=O)c2ccc(NCCCN3CCC(C)CC3)c([N+](=O)[O-])c2)cc1F,25%,4%,4%,u,2%,-32%
CC1CCc2c(sc(NC(=O)c3cc(-c4cccc(Cl)c4)on3)c2C(N)=O)C1 (stereo not given),-7%,x,x,-4%,-2%,1%
O=C(Nc1ccc(Br)cc1)c1ccc(F)c(S(=O)(=O)N2CCc3ccccc32)c1,-11%,x,x,1%,10%,4.5µM*
O=C(Nc1ccc2c(c1)OCO2)c1cc(C2CCCCN2C(=O)CCCc2ccccc2)on1 (stereo not given),-20%,13%,x,x,x,8.9µM*
CC(O)CNc1nc2ccccc2n1-c1ncnc2sc3c(c12)CCC3 (stereo not given),u,0%,0%,-2%,-4%,10µM*
O=C(NC1CC1)c1cc(-c2ccco2)nc2ccccc12,-12%,1%,-17%,21µM*,u,8%
Cc1ccc(S(=O)(=O)C=CS(=O)(=O)c2ccc(C)cc2)cc1,u,-2%,x,x,-4%,-22%

# Screening data: PubChem BioAssay, National Center for Advancing Translational Sciences (NCATS)
